The entries come from a sample that favours hits as a whole.
LmPK inh – inhibitors of Leishmania mexicana pyruvate kinase | Q27686 | purified LmPK, Kinase-Glo ATP luminescence, 1 h | Potency, µM (highest dose often 57.5 µM), inactives show at the highest dose activity change, negative = inhibition, usual class: inhibitors | 290,000 compounds, 0.37% hits | AID 1721; also: potency is read from the fitted curve at half-maximal effect; % is scaled to controls: 0 for no effect and ±100 for the full control effect
Target sequence (Q27686 whole entry, looked up): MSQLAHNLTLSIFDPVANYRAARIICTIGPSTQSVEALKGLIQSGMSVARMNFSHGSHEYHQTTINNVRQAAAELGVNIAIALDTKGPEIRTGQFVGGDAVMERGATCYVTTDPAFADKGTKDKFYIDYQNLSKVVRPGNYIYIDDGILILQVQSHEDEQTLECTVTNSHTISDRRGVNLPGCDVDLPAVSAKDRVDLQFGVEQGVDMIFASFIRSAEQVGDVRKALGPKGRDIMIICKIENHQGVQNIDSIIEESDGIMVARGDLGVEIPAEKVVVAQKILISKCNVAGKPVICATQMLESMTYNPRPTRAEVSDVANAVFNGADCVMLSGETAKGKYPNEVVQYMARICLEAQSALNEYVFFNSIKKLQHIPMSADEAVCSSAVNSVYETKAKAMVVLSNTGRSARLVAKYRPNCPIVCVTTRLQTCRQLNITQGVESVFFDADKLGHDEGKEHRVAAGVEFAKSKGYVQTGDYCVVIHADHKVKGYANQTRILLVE
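Kinase-Glo luminescence read after 1 h RT reaction of 0.1 nM LmPK with 0.5 mM PEP and 0.1 mM ADP. Activity scaled between uninhibited and enzyme-free controls.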
Cycloheximide cs – counter-screen for Shiga toxin inhibitors: cycloheximide protein synthesis inhibition; cell reporter, cycloheximide protein synthesis inhibition counterscreen; max response, %; 300,000 compounds, 12% hits; AID 2314; in the data active = max response mostly above about 13%, no sharp cut-off; inactive = mostly below about 14%; also: read at 38.3 µM for the half of the compounds with a filed dose; 0% is about no effect
Shiga toxin inh – Shiga toxin inhibition; Vero cells, Shiga toxin protein synthesis inhibition reporter; inhibition, % at 38.7 µM; 290,000 compounds, 9.2% hits; AID 2315; in the data active = inhibition mostly above about 28%, no sharp cut-off; inactive = mostly below about 43%; also: 0% is about no effect
TbPYK inhibitor – T. brucei pyruvate kinase inhibition. Potency, µM (top dose mostly 76.8 µM), inactives show at the highest dose activity, negative = inhibition, actives largely listed as inhibitors. TbPYK enzyme, Kinase-Glo Plus ATP luminescence, 45 min. Q57TT1. 410,000 compounds, 0.12% hits; also: potency is read from the fitted curve at half-maximal effect; % is scaled to controls: 0 for no effect and ±100 for the full control effect; nearly all actives have a fitted effect of over 50% in size
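Screened from lowest to highest concentration, compounds were pinned into TbPYK/substrate mixtures, and ADP (130 uM final) was added. Plates sat at room temperature for 45 min prior to Kinase-Glo Plus detection by luminescence.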
Giardia FBPA inh – Giardia lamblia aldolase inhibition; Potency, µM (series often up to 59.6 µM), for inactives: at the highest dose activity, negative = inhibition, actives largely listed as inhibitors; 290,000 compounds, 0.71% hits; purified Giardia FBPA; AID 2451; also: potency is read from the fitted curve at half-maximal effect; % is scaled to controls: 0 for no effect and ±100 for the full control effect; nearly all actives have a fitted effect of over 55% in size
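40 nM FBPA preincubated 10 min at RT with compound (up to 57.5 uM final), then substrate plus GAPDH/TPI/NAD/arsenate coupling and diaphorase/resazurin added. Fluorescence read after 20 min at RT, 525/598 nm.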
RE007 growth inh – less growth of the S. pombe RE007 Vpr strain; S. pombe RE007 Vpr strain, BacTiter-Glo ATP luminescence, 24 h; AID 651644; Potency, µM (doses to about 92.2 µM), without a hit: at the top dose activity change, negative = less growth, usual class: inhibitors; 360,000 compounds, 0.21% hits; active = well fitted falling curve with a large enough effect; inconclusive = small, poorly fitted or top-dose-only effect; inactive = no such curve, though single readings can be large or run the other way; also: potency is read from the fitted curve at half-maximal effect; % is scaled to controls: 0 for no effect and ±100 for the full control effect; nearly all actives have a fitted effect of over 50% in size
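Fission yeast strain RE007, carrying one chromosomally integrated HIV-1 vpr copy, was seeded at OD 0.01 in PMG+AL medium with 23 nL pinned compound. After 24 h at 30 °C and 99% humidity, viability was read by BacTiter-Glo luminescence.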
* = called active by the depositor; ? = inconclusive; / = not tested or not shown; + = active, no number; ! = a repeat was not active; [ ] = remark or other dose. Unless noted, calls follow the shape of the dose curve; as a rule, active = well fitted curve in the direction sought with a large enough effect; inconclusive = small, poorly fitted or top-dose-only effect, or another doubt; inactive = no such curve, though single readings can be large; an effect the other way counts as inactive or inconclusive.

SMILES	LmPK inh	Cycloheximide cs	Shiga toxin inh	TbPYK inhibitor	Giardia FBPA inh	RE007 growth inh
CCOc1ccc(C(=O)NCC(C)C)cc1	-9%	22*	57*	1%	18%	7%
N#CCSCC(=O)Nc1ccccc1	2%	20*	28	1%	1%	-3%
CC(C)(C)n1ncc2c(=O)n(CC(=O)OCc3ccccc3)cnc21	-21%	-5	-19	-4%	3%	-8%
CC1(C)C(=O)C=CC(=O)C(C)(C)C(=O)C=CC(=O)C(C)(C)C2=CC=C(O2)C(C)(C)C(=O)C=CC1=O	/	/	/	-13%	/	0%
COC(=O)c1ccc(NC(=O)CSc2cn(CC(=O)N3CCCCC3)c3ccccc23)cc1	/	/	/	-22%	/	/
CC(C)Cc1ccc(C(=O)NCCOc2ccccc2)o1	-3%	29*	80*	14%	16%	21%
CC(=O)CSc1nc2ccccc2s1	-6%	25*	61	0%	-2%	?
Cc1nc2c(-c3ccc(Cl)cc3)cnn2c(N)c1-c1ccc(F)cc1	2%	64*	138*	0%	5%	-2%
CCn1c(C(=O)N2CCC(C(=O)N3CCN(c4ccc(OC)cc4)CC3)CC2)cc2sccc21	/	/	/	-7%	/	/
CCCCCCCCCCCCCCCCCCOC[C@H](COP(=O)([O-])OCC[N+](C)(C)C)OC(C)=O	/	/	/	/	2%	/
CC(C)N(Cc1ccc(F)cc1)C(=O)c1cc2ccccc2oc1=O	8%	43*	55*	/	-2%	/
Cc1cccc(/C=N/N2CCN(c3ccccc3)CC2)c1	-19%	42*	73*	3%	1%	3%
O=C(Nc1nc(-c2ccc3c(c2)OCO3)cs1)C1CC1	-3%	44*	66*	-10%	-10%	18%
O=C(NCc1ccc(F)cc1Cl)c1ccc(CSCc2ccccc2Cl)o1	/	/	/	-4%	/	/
COc1cc(C)ccc1OCCCOc1c(Cl)cccc1Cl	-2%	18*	60	-7%	0%	-2%
O=c1[nH]c(=S)n(C2CC2)c(O)c1C=Nc1ccc2c(c1)OCO2	4%	14*	37	-3%	-23%	41%
CCN(CC)S(=O)(=O)c1cc(NC(=O)c2ccc(-n3cncn3)c([N+](=O)[O-])c2)ccc1C	-7%	-2	26	4%	/	-4%
Cc1ccc(C(=O)NCC(=O)OCC(=O)NCC(F)(F)F)cc1	-3%	18*	-5	1%	-3%	0%
CCN(CC)CCOC(=O)c1ccc(N/C=C(/C#N)c2nc(-c3ccc4c(c3)OCO4)cs2)cc1	3%	31*	25	0%	1%	-6%
COc1ccc(NC(=O)c2cc(-c3ccccc3)on2)cc1OC	11%	7	/	-1%	-3%	-7%
O=C(NN=C1CCCC1)c1ccc(O)cc1O	-9%	38*	124*	-1%	/	7%
Cn1cnnc1SCCNS(=O)(=O)c1cccc([N+](=O)[O-])c1	6%	-2	-2	4%	-11%	14%
Cc1ccc2c(CNCc3ccc(C)o3)c(C(=O)O)n(Cc3ccccc3C)c2c1	/	/	/	1%	/	/
COc1ccc(C(=O)[C@H]2[C@H]3C(=O)N(c4ccc(C)cc4)C(=O)[C@H]3C3C=CC=NN32)cc1 (stereo partly drawn)	7%	19*	32	-1%	?	-5%
O=C(O)COc1ccc2occ(C(=O)c3ccccc3)c2c1	-21%	-3	1	0%	29%	-23%
SMILES	LmPK inh	Cycloheximide cs	Shiga toxin inh	TbPYK inhibitor	Giardia FBPA inh	RE007 growth inh
CCOC(=O)c1ccc(CNCc2ccccc2)cc1	1%	29*	50*	-7%	-7%	3%
CCOc1ccc(C2C3=C(CCCC3=O)Nc3ccc4ncccc4c32)cc1 (stereo not drawn)	2%	-5	-3	1%	3%	4%
COc1ccc(COc2ccccc2C(N)=O)cc1F	-3%	33*	66*	0%	3%	1%
CC(=O)c1cccc(-c2cnc3c(NC=O)cc(-c4ccc(F)cc4)cn23)c1	/	/	/	-13%	/	-8%[18.4 µM]
Cc1cnc(CNc2cc(-c3cccnc3)ncn2)cn1	/	/	/	/	5%	/
O=C(Nc1ccccc1)C1=C[C@H](c2ccc(Br)cc2)C[C@H](OCc2ccc(CO)cc2)O1	4%	41*	69*	0%	-11%	-4%
CN(C)C(=O)COC(=O)/C=C/c1ccccc1[N+](=O)[O-]	-14%	-1	45	-11%	0%	1%
Cc1ccc(S(=O)(=O)NC(=O)Cn2nnc(-c3ccccc3)c2COc2ccc3ccccc3c2)cc1	/	/	/	-7%	/	-1%
O=C(Cc1ncc(C(F)(F)F)cc1Cl)N1CCN(c2ccc(F)cc2)CC1	3%	-2	-2	1%	5%	3%
O=C(Nc1ccc(Br)cc1F)c1cccnc1	-4%	15	86*	-3%	5%	1%
CC(C)(C)c1ccc(C(=O)NC(=S)NCC2CCCO2)cc1 (stereo not drawn)	0%	17*	148*	-4%	1%	1%
c1ccc(CSc2ccc(-c3ccccn3)nn2)cc1	1%	52*	110*	-8%	-1%	-28%
C(=N\N1CCN(Cc2cccc3ccccc23)CC1)/c1cccs1	-3%	-2	21	-4%	3%	0%
CCC(=O)Nc1cccc(-c2cc3ccccc3oc2=O)c1	1%	61*	83*	-4%	-5%	5%
COc1ccc(-c2nc3c4ccccc4ccn3c2C=O)cc1	0%	1	-11	3%	0%	-8%
Cc1ccc(C)c(N2CCN(C(=O)CN3C(=O)COc4ccc(S(=O)(=O)N5CCOCC5)cc43)CC2)c1	/	/	/	-4%	/	/
CCCn1nnnc1SCC(=O)c1ccc2c(c1)OCCO2	-2%	36*	74*	-4%	-1%	33%
O=C(NC1=NCCS1)c1cccc2ccccc12	-2%	26*	41	-1%	-3%	?
Cc1ccc(NC(=O)c2cc(-c3ccccc3)nn2-c2ccccc2)cc1	-1%	-2	-15	-8%	-9%	-5%
Cc1ccccc1C(=O)Nc1nnc(S(=O)(=O)N2CCCc3ccccc32)s1	/	/	/	2%	/	/
O=C(c1ccco1)N1CCN(Cc2ccc(F)cc2Cl)CC1	0%	50*	/	2%	5%	-4%
O=C(CCCOc1ccc(Cl)cc1)NCCc1ccccc1	7%	-3	-6	-2%	3%	3%
Cc1sc2nc(-c3ccncc3)[nH]c(=O)c2c1-c1ccccc1	4%	-6	-6	/	8%	/
O=C(NCC1CC1)NC(=O)c1ccccc1F	/	/	/	2%	/	5%[18.4 µM]
Cc1ccc(C(=O)NCCCN2CCOCC2)c(C)c1	-2%	20*	42	0%	-3%	8%

Compound activity from PubChem BioAssay.
